In PubChem BioAssay AID588458 (Sanford-Burnham Center for Chemical Genomics, 2011) one finds inhibition (reported as % activation of signal) data, which are given here for 30 compounds.

Where “and” joins values, the source holds several entries; their conditions need not be identical. Equal entries are not always repeated. Screen size: about 360,000 compounds; about 3,000 (0.83%) were called active. Many of the other results were omitted from the sample, so actives are more common in it than they were. Values without a mark were called inactive. Rule as the data show it: active = inhibition above about 50%; inactive = the rest.

Chain of DNA (cytosine-5)-methyltransferase 1 (Homo sapiens) (P26358 504-1616 limits assumed): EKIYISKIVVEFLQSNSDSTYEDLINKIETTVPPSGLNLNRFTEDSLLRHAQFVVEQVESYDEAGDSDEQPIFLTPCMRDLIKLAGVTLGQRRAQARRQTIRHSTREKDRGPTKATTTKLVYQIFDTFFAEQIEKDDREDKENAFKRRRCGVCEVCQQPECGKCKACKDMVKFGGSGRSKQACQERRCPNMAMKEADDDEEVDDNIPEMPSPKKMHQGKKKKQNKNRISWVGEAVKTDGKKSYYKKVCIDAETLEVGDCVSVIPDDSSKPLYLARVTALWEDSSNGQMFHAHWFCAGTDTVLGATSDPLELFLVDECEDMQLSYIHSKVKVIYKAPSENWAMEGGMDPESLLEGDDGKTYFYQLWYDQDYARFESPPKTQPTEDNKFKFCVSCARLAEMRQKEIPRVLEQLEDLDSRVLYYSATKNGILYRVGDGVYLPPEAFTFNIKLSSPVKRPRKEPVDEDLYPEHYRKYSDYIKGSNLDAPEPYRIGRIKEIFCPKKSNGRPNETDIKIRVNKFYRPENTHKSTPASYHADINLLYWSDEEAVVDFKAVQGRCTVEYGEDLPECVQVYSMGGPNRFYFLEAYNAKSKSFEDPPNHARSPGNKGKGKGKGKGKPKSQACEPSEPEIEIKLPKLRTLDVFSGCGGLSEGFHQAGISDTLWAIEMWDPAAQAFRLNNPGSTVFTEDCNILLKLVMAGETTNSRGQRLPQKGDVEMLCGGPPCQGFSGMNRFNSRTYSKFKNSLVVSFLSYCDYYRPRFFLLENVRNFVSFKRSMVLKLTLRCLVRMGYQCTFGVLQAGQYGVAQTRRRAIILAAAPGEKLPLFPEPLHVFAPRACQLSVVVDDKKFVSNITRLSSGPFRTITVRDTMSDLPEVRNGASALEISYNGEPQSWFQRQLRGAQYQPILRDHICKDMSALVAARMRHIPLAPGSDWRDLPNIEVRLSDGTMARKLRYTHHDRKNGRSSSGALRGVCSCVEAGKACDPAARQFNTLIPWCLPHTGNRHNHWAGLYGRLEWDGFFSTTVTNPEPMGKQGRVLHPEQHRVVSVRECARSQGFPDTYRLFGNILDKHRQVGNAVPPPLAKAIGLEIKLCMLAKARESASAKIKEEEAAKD

This experiment concerns the target DNA (cytosine-5)-methyltransferase 1 (Homo sapiens) (UniProt P26358). Description: human DNMT1 methyltransferase inhibitors, primary screen, biochemical, molecular beacon, fluorescence, HinP1I cleavage, uHTS (AID 588458). Particulars: at 10 µM, hits give high values.
With `Fc1ccc(C2N3CCCN23)cc1` (stereo not given), the inhibition (reported as % activation of signal) was 0.57%.
The same measure for `Cc1cc(/C=C2/C(=O)NC(=O)N(Cc3ccco3)C2=O)c(C)n1-c1ccc(C(=O)O)cc1`: 51.8% (active).
The same measure for `Cc1cc(C=C2C(=O)NC(=O)NC2=O)c(C)n1-c1ccncc1`: 5.18%; for `Cc1cc(C)cc(NC(=S)NC2CC3CCCC(C2)N3Cc2cccs2)c1` (stereo not given): -3.24%.
The same measure for `COc1ccc(N2C(=O)/C(=C/c3ccco3)C(=O)NC2=S)cc1`: 97.9% (active); for `O=C1NC(=O)N(Cc2ccco2)C(=O)/C1=C\c1cccn1CCOc1ccccc1`: 52.4% (active); for `O=C1NC(=O)N(Cc2ccco2)C(=O)/C1=C\c1ccc(-c2ccc(F)cc2)o1`: 79.9% (active).
`CCOC(=O)c1c(-c2ccccc2)oc2ccc(OC(=O)N(C)C)cc12`: the inhibition (reported as % activation of signal) is -3%.
The same measure for `CC(=NC1CCN(Cc2ccccc2)CC1)c1c(O)n(C)c(=O)n(C)c1=O`: 2.93%; for `COC(=O)C1=C(c2ccc(OCc3ccccc3)cc2)C[C@@H]2CC[C@H]1N2C(=O)NCc1ccc(Cl)cc1`: -11.6%; for `CC(C)n1c(=O)c(C=Nc2ccc(Br)cc2)c(O)n(Cc2ccco2)c1=O`: 3.48%.
The same measure for `COc1ccc(NC(=O)N2Cc3ccccc3-n3nncc3C2)cc1`: 7.01%.
The same measure for `COc1cc(C(=O)N2Cc3ccc(Br)cc3-n3nncc3C2)cc(OC)c1OC`: 3.06%; for `CC12CCC3C(CCC4CC(=O)CCC43C)C1CC(=NO)C2=O` (stereo not given): 0.34%.
In the case of `CC1=C(C(=O)Nc2ccccc2)S(=O)(=O)CCO1`, the inhibition (reported as % activation of signal) is 2.83%.
The same measure for `CC1CNCCN1c1ccc(Cl)cc1` (stereo not given): -33.5%; for `COC(=O)C1=C(c2c(C)noc2C)C[C@@H]2CC[C@H]1N2C(=O)NCc1ccc2c(c1)OCO2`: 2.7%.
For the compound `CC1=C(C(=O)Nc2ccccc2)SCCO1`, the inhibition (reported as % activation of signal) was 87.4% (active).
The same measure for `Cc1cc(-c2ccc(N)c(C)c2)ccc1N`: -7.86%; for `O=C1C2(Cl)C3(Cl)C4(Cl)C(Cl)(Cl)C5(Cl)C3(Cl)C1(Cl)C5(Cl)C24Cl` (stereo not given): -6.15%; for `COC(=O)C(O)(c1ccc(NC(=O)c2ccco2)c(OC)c1)C(F)(F)F` (stereo not given): 2.7%.
The same measure for `Oc1ccc2c3c1OC1[C@H](O)CC[C@@]4(O)[C@@H](C2)N(CC2CC2)CC[C@]314` (stereo not given in full): 3.17% and 0.16%; for `CCN1CCN(C(=O)Cc2coc3cc(C)cc(C)c23)CC1`: 2.55%.
`Cc1ccnc(-n2c(C)cc(/C=C3\C(=O)NC(=S)N(C)C3=O)c2C)c1`: the inhibition (reported as % activation of signal) was 5.36%.
The same measure for `CCOC(=O)C(O)(c1ccc(N=Cc2ccccc2O)c(C)c1)C(F)(F)F` (stereo not given): 0.86%; for `N#CC1=C(N)Oc2c(c(=O)oc3ccccc23)C1c1ccccc1OC(=O)c1cccs1` (stereo not given): 0.68%.
Take `Cc1ccc(-c2nc3ccccc3c(=O)n2-c2ccc(Br)cn2)cc1`: the inhibition (reported as % activation of signal) was -0.14%.
The same measure for `Cc1c(C(=O)O)cccc1-n1c(C)cc(/C=C2\C(=O)NC(=O)N(c3ccc4c(c3)OCO4)C2=O)c1C`: 86.2% (active); for `O=P(OC1=CCCCC1)(c1ccccc1)c1ccccc1`: -0.46%; for `Cc1ccc(-n2c(C)cc(/C=C3\C(=O)NC(=O)N(C)C3=O)c2C)cc1C`: 29.9%.
